Experimental data from PubChem BioAssay AID588489 (Sanford-Burnham Center for Chemical Genomics, 2011).
In all, about 360,000 compounds went through this assay and about 1,300 (0.36%) were called active. Only a selection was taken, and actives are over-represented in it overall. Values without a mark were called inactive. Rule as the data show it: active = inhibition above about 35% (passing the limit was not always enough); inactive = the rest.

The compounds below were run against Polyadenylate-binding protein 1 (Homo sapiens) (UniProt P11940) (assay: PAM2 peptide displacement from PABP1 MLLE – biochemical, fluorescence polarization, FITC-PAM2, GST-MLLE, primary screen (AID 588489;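 also: plate controls were DMSO wells with GST-MLLE for no effect and wells lacking GST-MLLE protein for full effect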)). Conditions: at 20 µM, hits give high values.
Chain of Polyadenylate-binding protein 1 (Homo sapiens) (P11940 whole entry, looked up): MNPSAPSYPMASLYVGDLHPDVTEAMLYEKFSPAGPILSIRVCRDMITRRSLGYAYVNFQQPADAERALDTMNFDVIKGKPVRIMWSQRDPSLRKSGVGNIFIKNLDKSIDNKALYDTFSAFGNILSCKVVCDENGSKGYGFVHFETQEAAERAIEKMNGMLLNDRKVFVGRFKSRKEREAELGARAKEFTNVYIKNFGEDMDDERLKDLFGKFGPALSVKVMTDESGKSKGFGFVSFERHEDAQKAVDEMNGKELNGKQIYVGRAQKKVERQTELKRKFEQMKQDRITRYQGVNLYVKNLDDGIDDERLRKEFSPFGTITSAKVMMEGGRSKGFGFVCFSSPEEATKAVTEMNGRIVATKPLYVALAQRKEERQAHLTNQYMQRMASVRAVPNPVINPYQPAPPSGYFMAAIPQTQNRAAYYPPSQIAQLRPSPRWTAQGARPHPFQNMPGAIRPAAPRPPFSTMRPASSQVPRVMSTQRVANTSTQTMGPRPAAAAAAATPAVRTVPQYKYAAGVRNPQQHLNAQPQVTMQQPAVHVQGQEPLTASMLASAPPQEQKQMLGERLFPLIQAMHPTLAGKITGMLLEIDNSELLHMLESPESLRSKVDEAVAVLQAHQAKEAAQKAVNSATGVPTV
`O=C(c1ccc(N2CCOCC2)c([N+](=O)[O-])c1)N1CCN(S(=O)(=O)c2cccs2)CC1` gave an inhibition of -8.8%. With `O=C(NCCC1CCCCN1S(=O)(=O)c1ccccc1)C(=O)NCC1CCCO1` (configuration not stated) the inhibition was 1.52%. `CC1(C(=O)Nc2cccc3cccnc23)CCN1C(=O)CCC1CCCC1` (configuration not stated) showed an inhibition of -9.79%. For `CC(C)(C)OC(=O)N/N=C/c1ccc(C(=O)O)cc1`, the inhibition was -10.6%. `O=C1CSC2=NCN(c3ccccc3)CN12` was tested, and the inhibition was -6.21%. `CC(=O)Nc1ccc(SCC(=O)Nc2ccccc2Oc2ccccc2)cc1` was tested, and the inhibition was 38.1% (active). For `CCOc1ccc(NC(=O)CN(C)C(=O)Cc2sc(C)nc2-c2ccc(F)cc2)cc1OCC`, the inhibition was -16.1%. `Cc1ccnc(SC2CC(=O)N(c3ccccc3)C2=O)n1` (configuration not stated) was tested, and the inhibition was 38.2% (active). Compound `CCOC(=O)Cc1cc(=O)[nH]c(/N=C(\N)Nc2ccc(OC)cc2)n1` has an inhibition of 3.52%. For `COc1ccc(-c2nc(CS(=O)CC(=O)NCc3ccccc3)c(C)o2)cc1OC` (configuration not stated), the inhibition was 19.8%. Compound `Cc1cc(-c2csc(N)n2)c(C)n1-c1ccccc1` has an inhibition of -12.2%. With `Cc1n[nH]c(=O)c2c(NC(=O)CSc3ccccc3F)oc(C)c12` the inhibition was 25.1%. `Cc1cc(C(F)F)n2nc(C(=O)Nc3ccc(S(=O)(=O)NC45CC6CC(CC(C6)C4)C5)cc3)nc2n1` was tested, and the inhibition was 0.98%. In the case of `COc1ccccc1-c1cc2nc(NCc3cccc(Cl)c3)ccn2n1`, the inhibition is reported as 10.3%. Work on `COc1ccc(C(=O)N2CCN(c3ccc(C(C)=O)cc3F)CC2)cc1S(=O)(=O)NC1CC1` yielded an inhibition of 0.55%. `Cc1nc([N+](=O)[O-])nn1C12CC3CC(CC(Br)(C3)C1)C2` was tested, and the inhibition was 39.5% (active). For `Cc1csc(NC(=S)Nc2cccc(Cl)c2)n1`, the inhibition was 35.5% (active). For `CC1CCCC(C)N1C(=O)CN1CCN(c2nc(-c3ccc(F)cc3)cs2)CC1` (configuration not stated), the inhibition was -7.72%. Work on `COCCCNC(=O)Cc1ccc(-n2c(C)nc3cccnc32)cc1` yielded an inhibition of 18.3%. `COc1ccc(Nc2cc(Cl)ccc2C(=O)O)cn1` was tested, and the inhibition was 41.8% (active). `CC(C)(C)n1nc2c(c1NC(=O)c1cc3ccccc3o1)CSC2` was tested, and the inhibition was 47.2% (active). `COc1ccccc1/C=C1\SC(=O)N(CCC(=O)N(C)C2CCS(=O)(=O)C2)C1=O` (configuration not stated) was tested, and the inhibition was 15.8%. `COc1cccc(NC(=O)CN(C)C(=O)Cc2ccc(Cl)cc2Cl)c1` was tested, and the inhibition was -1.03%. For `C/C=C/c1ccc(OCCCCN2CCC(C)CC2)c(OC)c1`, the inhibition was -4.4%. Work on `O=C(O)c1cscn1` yielded an inhibition of -3.08%. Compound `Cc1ccc(C)c(OCCC(=O)Nc2cccc(S(=O)(=O)N3CCCC3)c2)c1` has an inhibition of 10.9%. For `COc1ccc(-c2nc(CS(=O)CC(=O)NCc3ccccn3)c(C)o2)cc1` (configuration not stated), the inhibition was 61.9% (active). `CC1(C)C2CC=C(/C=N/NC(=O)c3ccc(Cl)cc3)C1C2` (configuration not stated) was tested, and the inhibition was 10.7%. With `CC(C)=CCN1CCN(Cc2cc3ccccc3[nH]2)CC1CCO` (configuration not stated) the inhibition was -5.44%. `O=C(Cc1ccccc1Cl)N1CCN(c2ccccn2)CC1` was tested, and the inhibition was -6.28%. Work on `O=C1c2cccc(OCC(=O)N3N=C(c4cccs4)CC3c3ccc(F)cc3)c2CCN1Cc1ccccc1` (configuration not stated) yielded an inhibition of 0.32%. For `COc1ccccc1-n1c(SCC(=O)Nc2ccc(Cl)cc2)nc(O)c(Cc2ccccc2)c1=O`, the inhibition was 18.6%. Work on `COc1ccc(/C=N/Nc2ncnc3sc4c(c23)CCCC4)cc1O` yielded an inhibition of -12.9%. For `COc1ccc(C(c2nnnn2C2CCCC2)N2CCN(C/C=C/c3ccccc3)CC2)cc1` (configuration not stated), the inhibition was 9.42%. Work on `CC(=O)Nc1cc(-c2ccc(N3CCN(C)CC3)cc2)cn2c(-c3ccc(F)cc3)cnc12` yielded an inhibition of -30.8%. `CNc1nccc(-c2ccc(Cl)cc2)c1C#N` gave an inhibition of 11.5%. Work on `CCN(CC(=O)Nc1ccc(NC(C)=O)cc1)C(=O)CSC(=S)N1CCCC1` yielded an inhibition of 5.05%. `CC(CC(=O)N1CCN(S(=O)(=O)c2ccccc2)CC1)n1cncn1` (configuration not stated) was tested, and the inhibition was 21.2%. Compound `CCn1ncc(C2=NOC(C(=O)Nc3ccccc3C(=O)OC)C2)c1C` (configuration not stated) has an inhibition of 10.5%. `O=C(Nc1cc(S(=O)(=O)Nc2ccc(Cl)cc2)ccc1O)c1ccc(F)cc1F` showed an inhibition of -7.73%. Work on `CN1OC[C@@H]2CN(S(=O)(=O)c3cccc(C(F)(F)F)c3)[C@H](c3ccc(-c4cc5ccccc5o4)cc3)C[C@@H]21` yielded an inhibition of -4.18%. For `COCC(C)N=CC1=C(O)CC(C)(C)CC1=O` (configuration not stated), the inhibition was 6.93%. In the case of `O=C(Cc1ccc(F)cc1)N1CCN=C1SCc1cccc([N+](=O)[O-])c1`, the inhibition is reported as -6.14%. `CN(C)S(=O)(=O)c1cccc(NC(=O)COC(=O)C2(c3ccccc3F)CCCC2)c1` showed an inhibition of 4.77%. For `COc1cccc(NC(=O)CN(C)C(=O)CSC(=S)N2CCCC2)c1`, the inhibition was 40.8% (active). With `CCOC(=O)N1CCN(C(c2cccnc2)c2ccc3cccnc3c2O)CC1` (configuration not stated) the inhibition was 37.9% (active). For `Cc1ccc(C)c(NC(=S)NNC(=S)Nc2ccc(C(C)C)cc2)c1`, the inhibition was 30.8%. With `CCC(=O)N1CCC(C)(C(=O)Nc2cc(OC)c(OC)c(OC)c2)C1` (configuration not stated) the inhibition was 4.71%. `Cc1ccc(C)c(S(=O)(=O)N2CCCOC2CNC(=O)C(=O)NC2CCCCC2)c1` (configuration not stated) showed an inhibition of -1.96%. `O=C(Nc1ccccc1)c1ccccc1Br` showed an inhibition of -11.2%. With `COCCNC(=O)Nc1ccc2nc(-c3ccco3)c(-c3ccco3)nc2c1` the inhibition was 72.8% (active). Compound `COC(=O)C1=C(Nc2ccc(C)cc2)C=C(C)C(C(=O)OC)C1c1ccc(F)cc1` (configuration not stated) has an inhibition of -12%. For `COc1ccc(C(=O)C[n+]2ccc(N)c(C)c2C)cc1`, the inhibition was -11.1%. `O=C(CC12CC3CC(CC(C3)C1)C2)Nc1ccc2c(c1)COC2=O` showed an inhibition of 10.3%. Work on `CC(NC(=O)Nc1ccccc1)C(c1cccs1)N1CCN(c2ccccc2)CC1` (configuration not stated) yielded an inhibition of -4.15%. In the case of `O=C(NC(=S)Nc1ncccn1)c1ccccc1Br`, the inhibition is reported as 42.1% (active). `COc1ccc(-c2nc(CS(=O)CC(=O)NCc3cccnc3)c(C)o2)cc1OC` (configuration not stated) was tested, and the inhibition was 23.2%. Work on `CC(=O)Nc1ccc(N2C(=O)CC(Sc3nccc(C)n3)C2=O)cc1` (configuration not stated) yielded an inhibition of 20.5%. `O=S(=O)(NC(=S)Nc1ccccc1)c1ccc(F)cc1` showed an inhibition of 33.4%. Compound `Cc1cccc(NC(=O)COC(=O)CCc2ccccc2)c1C` has an inhibition of -0.48%. In the case of `CCOC(=O)C1CCCN(S(=O)(=O)c2ccc3c(c2)C(C)(C)C(=O)N3C)C1` (configuration not stated), the inhibition is reported as 0.52%. In the case of `O=C(O)C1CCCN1c1nc(Cl)ccc1[N+](=O)[O-]` (configuration not stated), the inhibition is reported as 51.9% (active).
